# Shown are actives, neighbours in structure and some others; about 5.3% of the full set was active somewhere.
# TDP1 inh – qHTS Assay for Inhibitors of Tyrosyl-DNA Phosphodiesterase (TDP1); 350,000 compounds, 0.28% hits; Potency, µM (series often up to 130 µM), for inactives: at the highest dose activity change, negative = inhibition, usual class: inhibitors; Tyrosyl-DNA phosphodiesterase 1 (Homo sapiens), Q9NUW8; recombinant TDP1, AlphaScreen DNA substrate cleavage; also: potency is read from the fitted curve at half-maximal effect; % is scaled to controls: 0 for no effect and ±100 for the full control effect; nearly all actives have a fitted effect of over 40% in size
#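 Recombinant E. coli-expressed Tdp1 (1 nM) preincubated with compound 15 min at RT, then 5'-biotin/3'-phosphotyrosine-FITC DNA substrate (15 nM) added for 5 min. AlphaScreen beads (10 ug/ml) added, 10 min RT; tyrosine-FITC cleavage read as signal loss.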
# JMJD2A Tudor inh – qHTS Assay for Inhibitors of JMJD2A-Tudor Domain | AlphaScreen JMJD2A-Tudor / H3K4me3 peptide binding | Potency, µM (titrated, usually from 114 µM), for the others: at the top dose activity change, negative = inhibition, hits mostly inhibitors | 390,000 compounds, 4.4% hits | AID 504339, 2011; also: potency is read from the fitted curve at half-maximal effect; % is scaled to controls: 0 for no effect and ±100 for the full control effect; nearly all actives have a fitted effect of over 50% in size
# Six1-Eya2 blk – qHTS Assay for Inhibitors of the Six1/Eya2 Interaction; Homeobox protein SIX1 (Homo sapiens) + Protein phosphatase EYA2 (Homo sapiens), …; AlphaScreen GST-Six1/His-Eya2 binding, biochemical; active compounds read low; activity change, % (no concentration beside the values); 360,000 compounds, 0.56% hits; AID 651725, 2012; in the data active = activity change below about -65%; inconclusive = mostly about -30% to -63%; also: % is scaled to controls: 0 for no effect and ±100 for the full control effect
#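 AlphaScreen with GST-Six1 and His-Eya2 (5X mix: 250 nM and 500 nM), glutathione donor and nickel acceptor beads; buffer 50 mM Tris pH 8.0, 300 mM NaCl, 1 mM TCEP; 1 h at 37 C in the dark.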
# BAZ2B block – qHTS Assay for Inhibitors of BAZ2B; Bromodomain adjacent to zinc finger domain protein 2B (Homo sapiens), Q9UIF8; Potency, µM (titrated, usually from 114 µM), inactives show at the top dose activity change, negative = inhibition, hits mostly inhibitors; AlphaScreen BAZ2B-H3K14Ac peptide displacement; 360,000 compounds, 4.4% hits; also: potency is read from the fitted curve at half-maximal effect; % is scaled to controls: 0 for no effect and ±100 for the full control effect; nearly all actives have a fitted effect of over 60% in size
#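 Inhibition is scored as reduced AlphaScreen emission. The BAZ2B/b-H3(5-23)K14Ac complex (50 nM each) in PBS pH 7.4, 0.01% Tween-20 meets compound (up to 110 uM) for 30 min at RT before bead addition.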
# HP1b binding inh – HTS for Inhibitors of HP1-beta Chromodomain Interactions with Methylated Histone Tails. Chromobox protein homolog 1 (Homo sapiens), P83916. AlphaScreen HP1-beta / biotin-H3K9me3 peptide binding. Potency, µM (doses to about 114 µM), without a hit: top-dose activity change, negative = inhibition, most hits filed as inhibitors. 390,000 compounds, 0.56% hits; also: potency is read from the fitted curve at half-maximal effect; nearly all actives have a fitted effect of over 70% in size
#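 AlphaScreen: HP1-beta (50 nM) preformed 30 min with biotin-H3(1-18)K9me3 peptide (50 nM) in PBS pH 7.4, 0.01% Tween-20. Compound added for 30 min at RT, then streptavidin donor/nickel chelate acceptor beads (10 ug/mL) for 30 min.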
# CtBP-E1A inh – qHTS Assay for Inhibitors of the CtBP/E1A Interaction. CtBP / adenovirus E1A interaction (AlphaScreen). AlphaScreen GST-E1A/His-CtBP binding, 1536-well; active compounds read low. activity change, % (no concentration beside the values). 340,000 compounds, 0.49% hits. AID 651724, 2012; in the data active = activity change below about -65%; inconclusive = mostly about -30% to -63%; also: % is scaled to controls: 0 for no effect and ±100 for the full control effect
#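 In 5 uL wells, 23 nL compound meets equimolar GST-E1A and His-CtBP (5X stock 125 nM each) for 2 h, 37 °C. Beads (5X, 50 ug/mL) then 1 h, 37 °C, dark.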
# * hit, by the source's call; ? = inconclusive; nt = no result shown; [ ] = remark or other dose. Unless noted, calls follow the shape of the dose curve; as a rule, active = well fitted inhibition curve with a large enough effect; inconclusive = small, poorly fitted or top-dose-only effect; inactive = no such curve, though single readings can be large or run the other way.
SMILES,TDP1 inh,JMJD2A Tudor inh,Six1-Eya2 blk,BAZ2B block,HP1b binding inh,CtBP-E1A inh
CCCCNc1c([N+](=O)[O-])cc(C)cc1[N+](=O)[O-],14%,18µM*,-67*,32µM*,16µM*,-25
COc1cccc(C=Nc2cc(C(C)C)c(O)cc2C)c1O,nt,56µM*,-8,nt,79µM*,?
COc1cc(/C=N/NC(=O)c2nnn(-c3nonc3N)c2-c2cccs2)ccc1O,5%,-35%,-21,-21%,33%,nt
CCC(=O)C1=C(c2cccc([N+](=O)[O-])c2)N(C(=O)CC)n2c(nnc2-c2ccccc2)S1,5%,-6%,nt,1%,43%,nt
CCCCNc1ncnc2oc(-c3ccco3)c(-c3ccco3)c12,9%,50µM*,nt,nt,?,nt
CCCn1c(C)nc2c(N3CCC(N4CCN(C)CC4)CC3)nc(C)nc21,5%,nt,nt,nt,nt,nt
c1ccc(-c2ccccc2OCCCCn2ccnc2)cc1,7%,20µM*,-1,50µM*,40µM*,-9
COc1ccc(OC)c(C(=O)NC(CC(N)=O)c2ccc(N3CCN(c4ccccc4)CC3)c([N+](=O)[O-])c2)c1 (stereo not drawn),nt,?,1,-38%,21%,-12
Cc1ccc(S(=O)(=O)n2nc(OC(=O)c3c(-c4ccccc4Cl)noc3C)cc2N)cc1,1%,?,-22,?,-23%,0
O=C(/C=C/c1ccco1)Nc1cccc(S(=O)(=O)N2CCOCC2)c1,3%,4%,-23,-8%,-6%,-14
Cc1c(/C(O)=C2\C(=O)C(=O)N(CCCN(C)C)C2c2ccccc2)cnn1-c1ccccc1 (stereo not drawn),-10%,-22%,3,-21%,33%,-18
COc1ccc(S(=O)(=O)NCC(c2ccco2)S(=O)(=O)c2ccc(C)cc2)cc1C (stereo not drawn),-3%,-24%,nt,-23%,13%,nt
CCOC(=O)C1=C(SCC)c2cc3c(n2C1=O)CCCC3,10%,35µM*,-17,10µM*,?,-16
S=c1sscc1-c1ccccc1,nt,32µM*,-70*,nt,20µM*,-81*
COc1ccc(CN2CCc3c([nH]c4ccccc34)C2)c(OC)c1C,nt,1.3µM*,-20,45µM*,?,-26
COc1cc(NC(=O)CCS(=O)(=O)c2ccc(Br)cc2)cc(OC)c1,-1%,-2%,nt,2%,0%,nt
CCOC(=O)C1=C(c2ccccc2)N=c2s/c(=C\c3ccco3)c(=O)n2C1c1cccs1 (stereo not drawn),nt,25µM*,-19,11µM*,-35%,8
COP(=O)(OC)c1ccc(NCc2cc(O)ccc2O)cc1,nt,3.5µM*,3,nt,?,0
CN(C)CC1CC/C(=C\c2ccc(O)cc2)C1=O (stereo not drawn),nt,89µM*,-29,nt,?,8
CCN(c1ccccc1)S(=O)(=O)c1ccc(Cl)c(NC(=O)CN(C)C2CCN(C)CC2)c1,nt,?,2,22µM*,?,2
CC(C)n1c(=O)c2c(O)cc(=O)oc2c2ccccc21,-6%,50µM*,-14,-2%,2%,-14
Cc1cc(C(=O)NCC(=O)O)c(C)o1,2%,-17%,3,50µM*,9%,2
CO[C@@H]1COC(=O)[C@H](COCc2ccccc2)NC(=O)C/C=C\[C@@H](C)[C@H](OC)COC(=O)[C@@H](C)NC(=O)C/C=C\[C@H]1C,11%[21 µM],nt,nt,nt,nt,nt
O=[N+]([O-])c1ccccc1/C=N\N1CCN(c2ccccc2)CC1,12%,40µM*,?,18µM*,?,nt

# Source: PubChem BioAssay
